Source: PubChem (SRMLSC)
An excerpt weighted towards active compounds, which were near 6.3% of everything screened.
Spn PMK inh: blocks S. pneumoniae phosphomevalonate kinase; purified PMK, PK/LDH-coupled NADH absorbance 340 nm; inhibition, % at 10 µM; hit rate 0.49% among 65,000;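 active means top-ranked compounds by inhibition in the single 10 µM screen, taking a fixed number of the strongest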;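 further: 0% = full reaction with DMSO carrier and 100% = background rate without enzyme reaction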
DPM-DC inhibit: S. pneumoniae DPM-DC inhibition; purified DPM-DC, PK/LDH coupled NADH fluorescence; calls only at 10 µM; hit rate 0.49% among 65,000;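 active means the 320 compounds with the highest percent inhibition in the single-dose primary screen, excluding strongly autofluorescent ones, cut at about 32% in these data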;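 further: kinetic rate of NADH fluorescence loss reporting ADP formed by the decarboxylase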
Autofluor 339: intrinsic fluorescence of library compounds, ex339/em460 – biochemical, MLSMR library, data from DPM-DC assay, artefact control, profiling panel. compound autofluorescence, ex339/em460 nm, NADH buffer; active compounds read high; 1 = no-compound wells, NADH background. fluorescence fold increase at 10 µM. hit rate 5.5% among 65,000. AID 709;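 active means at 10 µM, mean starting fluorescence two-fold or more over control wells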;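 further: signal is the first read of a kinetic run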
A340 absorber: compounds absorbing at 340 nm; fold change at 10 µM; 65,000 tested, under 10 active; compound absorbance at 340 nm, fold over control; AID 708;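 active means at 10 µM dose, initial 340 nm absorbance at least 2 fold that of control wells; inactive means change under 2 fold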;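 further: initial absorbance extrapolated from kinetic A340 decline of NADH oxidation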
Spn MK inh: inhibitors of Streptococcus pneumoniae mevalonate kinase | purified MK, PK/LDH-coupled NADH absorbance 340 nm | inhibition, % at 10 µM | hit rate 0.48% among 65,000;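 active means ranked among the strongest by inhibition in the single 10 µM screen, a fixed top-ranked set picked for dose follow-up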
NADH enzymes: inhibition of NAD/NADH coupling enzymes, library profiling; IC50, µM (highest dose often 10 µM), for inactives: at the top dose inhibition; AID 774; coupled PK/LDH NADH assays, four targets; hit rate 0.02% among 65,000;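 active means single-dose screening hits from any of four coupled enzyme assays that gave an IC50 when retested across doses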;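 further: the DPM-DC format reads NADH fluorescence rather than 340 nm absorbance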
* marks the source's active call; other numbers are inactive results; i = inactive; . = no result given; + = active, no number.

SMILES	Spn PMK inh	DPM-DC inhibit	Autofluor 339	A340 absorber	Spn MK inh	NADH enzymes
COC(=O)c1ccc2c(=O)n(CCCCCC(=O)NCc3ccccn3)c(=O)[nH]c2c1	15.0	i	2.52*	1.01	2.0	11.0%
CC1(C)CC(=O)c2c(nc3ccccc3c2N)C1	0.0	i	2.75*	1.07	0.0	4.0%
COc1cc(C(=O)OCCN2CCOCC2)cc(OC)c1OC	0.0	i	1.05	1.03	7.0	2.0%
Cc1cc(Nc2ccc(F)c(Cl)c2)n2nc(C)nc2n1	8.0	i	1.11	1.07	12.0	7.0%
O=C(Cn1nc(Cl)nc1Cl)c1cc2ccccc2oc1=O	13.0	i	2.16*	0.97	8.0	12.0%
CN(C)c1oc(-c2ccc(OCc3ccc(Cl)cc3)cc2)nc1C#N	1.0	i	3.29*	1.06	5.0	6.0%
Cc1cccn2c(=O)c3cc(C(=O)N4CCc5ccccc5C4)n(C)c3nc12	10.0	.	5.02*	1.06	5.0	8.0%
O=S(=O)(c1cccc(-c2cn3cc(Cl)ccc3n2)c1)N1CCOCC1	11.0	i	1.91	1.08	0.0	4.0%
Cc1cc(=O)oc2cc3c(cc12)OCCO3	0.0	.	3.64*	1.09	4.0	2.0%
CCN(CC)CCCN(Cc1cc2cc3c(cc2[nH]c1=O)OCCO3)C(=O)Nc1ccccc1	10.0	+	3*	1.04	9.0	18.0%
Clc1ccc(OCCn2ccnc2)c(Cl)c1	3.0	i	1.1	1.07	6.0	4.0%
CC(=O)Oc1ccc2oc(C)c(C(=O)N3CCOCC3)c2c1	0.0	i	1.12	1.03	0.0	0.0%
Cc1cccn2c(N)c(-c3ccccc3)nc12	12.0	.	2.11*	1.1	0.0	6.0%
COc1ccc(S(=O)(=O)Nc2ccc3oc(C)c(C(=O)O)c3c2)cc1	0.0	i	1.08	1.07	9.0	3.0%
COc1ccc(Oc2c(C)oc3c(CN(C)C)c(O)ccc3c2=O)cc1	8.0	.	3.92*	1.16	2.0	5.0%
CCOc1ccc2[nH]c(=O)c(C(c3nnnn3C3CCCCC3)N3CCN(CC)CC3)cc2c1 (stereo not given)	0.0	.	3.74*	1.05	1.0	1.0%
COc1ccc(NC(=O)C2CCC(C)(C(=O)O)C2(C)C)cc1 (stereo not given)	0.0	i	1.08	1.05	0.0	0.0%
Oc1oc(-c2ccco2)nc1C=Nc1ccccc1	5.0	i	1.03	1.06	6.0	4.0%
COc1ccc(C2CC(c3cccc(C)c3)n3nc(N)nc3N2)cc1 (stereo not given)	15.0	+	0.14	1.08	6.0	40.0%
CCc1ccc(OCC(=O)N(C)C)c(Br)c1	8.0	i	1.11	1.07	9.0	9.0%
COCC(=O)N(Cc1cc2cc(OC)ccc2[nH]c1=O)c1ccc(C)cc1	16.0	.	2.1*	1.08	1.0	9.0%
COc1cccc(-c2nn(C)c3sc(C(=O)NCc4ccccn4)cc23)c1	7.0	.	4.91*	1.05	7.0	7.0%
CCOC(=O)c1[nH]c2ccc(OCC)cc2c1NC(=O)CN1CCCC(C)C1 (stereo not given)	6.0	.	3.89*	1.06	3.0	5.0%
Cc1nc2ccccc2n1-c1nc(-c2ccco2)cc(C(F)(F)F)n1	13.0	i	1.77	1.1	3.0	5.0%
CCOC(=O)N1CCC(NC(=O)CN2C(=O)CSc3ncccc32)CC1	8.0	i	1.12	1.05	6.0	5.0%
SMILES	Spn PMK inh	DPM-DC inhibit	Autofluor 339	A340 absorber	Spn MK inh	NADH enzymes
CCc1cccc(C)c1NC(=O)CSc1nnc(-c2cc3cc(Br)ccc3o2)n1CC	2.0	i	1.19	1.07	1.0	1.0%
COc1ccc(NC(=O)c2oc3ccccc3c2NC(=O)C2CC2)cc1	7.0	i	1.35	1.07	0.0	5.0%
COCCN1C(=O)c2ccccc2C(C(=O)NCCCN2CCCC2)C1c1c[nH]c2ccccc12 (stereo not given)	11.0	i	1.14	1.01	0.0	4.0%
O=C(CN1C(=O)c2ccccc2C1=O)Nc1ccc(-c2nc3ccccc3o2)cc1	12.0	i	1.16	1.08	3.0	5.0%
COc1ccc(C(c2sc3nc(C)nn3c2O)N2CCN(CCO)CC2)cc1OC (stereo not given)	0.0	i	1.13	1.07	4.0	1.0%
CCOc1ccc(-c2cc(C(=O)N3CCN(C)CC3)c3ccccc3n2)cc1	9.0	.	5.16*	1.08	0.0	5.0%
